Screens as filed in PubChem.
Rows were chosen to be rich in hits. Some 1.5% of all compounds tested hit in one or more screens of this group.
GC-A act – GC-A (human) enzyme activation; P16066; HEK293 GC-A cells, cGMP TR-FRET, EC30 ANP; 0% at EC30 ANP, 100% saturating ANP; activation, % at 10 µM; 370,000 compounds, 0.14% hits; AID 1671463; in the data active = activation above about 40%
Neddylation inh – cullin neddylation inhibition. P61081+Q13564. TR-FRET cullin neddylation, biochemical. inhibition, % at 25 µM. 360,000 compounds, 0.58% hits. AID 651699; in the data active = inhibition above about 36%
NadD inh – inhibitors of Staphylococcus aureus NadD; inhibition, % at 20 µM; AID 602399; 360,000 compounds, 0.78% hits; purified NadD enzyme, colorimetric absorbance read-out; in the data active = inhibition above about 26%
GC-B act – GC-B (human) receptor activation; HEK293-GC-B cells, CNP EC30, cGMP TR-FRET; 0% at EC30 CNP, 100% saturating CNP; 370,000 compounds, 0.11% hits; AID 1920062; activation, % at 10 µM; P20594;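 active = activation at 10 µM reaching about 35% in either raw or pattern-adjusted values, limit read from the data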
Hits are given with their value; n = inactive; x = no result given.

SMILES	GC-A act	Neddylation inh	NadD inh	GC-B act
O=C(O)c1cccc(N2CCCC2)c1	n	38.8	n	n
COc1ccc(Cn2c(=O)n(Cc3ccco3)c(=N)c3c4c(sc32)COC(C)(C)C4)cc1	56	n	n	56
CCCCN1CC(COc2ccc(OC)cc2)OCCS1(=O)=O (configuration not stated)	n	x	x	n
C/C(CC(=O)Nc1ccc(Cl)c(C(F)(F)F)c1)=N\NC(=O)c1cc2ccccc2cc1O	n	x	36	n
Cc1cc(Br)ccc1NC(=O)c1sc2ncnc(N3CCN(c4ccccn4)CC3)c2c1C	n	n	30.1	n
O=C(c1ccccc1)N1CCC2CCN(CCc3ccccc3)CC21 (configuration not stated)	n	x	x	n
O=C(OCC(=O)N1CCN(C(=O)c2ccco2)CC1)c1cc(-c2ccc(Cl)c(Cl)c2Cl)nc2ccccc12	n	n	n	n
O=C(Nc1nc2c(Br)cccc2s1)c1ccc2c(c1)OCCO2	n	x	x	n
Cc1ccccc1NC1=C/C(=N\S(=O)(=O)c2ccc(C(=O)O)cc2)c2ccccc2C1=O	n	n	n	n
CCCC(=O)Nc1nc(-c2ccc(Cl)s2)cs1	55	n	n	n
COc1ccc(N=C2NC(=O)/C(=C\C=C\c3ccccc3)S2)cc1	n	n	26	n
COc1ccc(-c2csc(NC(C)c3nc4cc(C(=O)NCCCO)ccc4n3Cc3ccc(C)cc3)n2)cc1 (configuration not stated)	n	n	n	46.6
COc1ccc2oc(C(=O)OCC(=O)N(C)c3ccccc3)c(C)c2c1	n	55	n	n
Cc1nc(N2CCN(C(=O)c3ccc(Cl)cc3)CC2)c(C#N)c2c1COC(C)(C)C2	n	40.9	n	n
Cc1nc2ccc(Br)cc2c(-c2ccccc2)c1C(=O)O	44.3	n	n	n
Cc1cccc(NC(=S)N/N=C/c2cccn2Cc2ccc(F)cc2)c1	n	51	n	n
COc1ccc2c(CN3CCN(c4ccc(Cl)c(Cl)c4)CC3)cc(=O)oc2c1	n	n	n	n
C=CCn1c(SCC(=O)O)nnc1-c1ccco1	n	x	x	n
CC(=O)c1ccc(NC(=O)c2ccc3nc(-c4ccco4)c(-c4ccco4)nc3c2)cc1	x	n	93	x
CN(C)c1ccc(/C=N/N=C2/NC(=O)/C(=C/c3ccc([N+](=O)[O-])cc3)S2)cc1	n	n	50	n
CC(=O)N1CCCN(S(=O)(=O)c2ccc3c(c2)c(=O)n(C)c(=O)n3C)CC1	n	x	x	n
Cc1ccc(C(=O)O)cc1NC(=S)NC(=O)c1ccc(-c2ccc(Cl)cc2)o1	n	n	n	n
O=[N+]([O-])c1ccc(/C=N/n2c(-c3ccccc3)n[nH]c2=S)cc1	n	n	n	n
O=C1/C(=C/c2ccc(N3CCOCC3)o2)SC(=Nc2ccccc2)N1CCc1c[nH]c2ccccc12	x	n	40.1	x
O=C(Nc1sc2c(c1-c1nc3ccccc3s1)CCNC2)C(F)F	n	x	x	n
SMILES	GC-A act	Neddylation inh	NadD inh	GC-B act
COc1cc(-c2nc3cnccn3c2Nc2ccc(C)cc2)ccc1O	n	x	n	n
COc1ccc(S(=O)(=O)Nc2cccc(N(C)S(C)(=O)=O)c2)cc1Br	n	n	n	37
Cc1c[nH]c2cccc(-c3c(Cl)cccc3Cl)c12	n	x	x	n
COc1cccc(Cn2cnc3c(NS(=O)(=O)c4cccc(Cl)c4Cl)c(C)c(C)cc32)c1	n	n	30	n
c1csc(CNc2ncnc3ccc(-c4ccoc4)cc23)c1	n	n	n	n
CC(C)(C)c1ccc(-n2nc(C#N)c(Cl)cc2=O)cc1	69	n	n	74
CC(=O)OC[C@]12CC[C@H]3[C@@](C)(CC[C@H]4C(C)(C)CCC[C@]34C)[C@@H]1CC(C1=CC(=O)OC1O)O2 (some centres not stated)	n	n	31.9	n
Cc1ccccc1NC(=O)CN1C(=O)S/C(=C\c2ccc(-c3cc(C(=O)O)ccc3C)o2)C1=O	n	n	41	n
CCn1c(SCc2nc3scc(-c4ccccc4)c3c(=O)[nH]2)nnc1-c1cccs1	n	n	n	n
O=C(O)c1cccc(N/N=C/c2sc(N3CCOCC3)nc2-c2ccccc2)c1	n	41.0	n	n
O=C1OCCC1Sc1nc2cc(Cl)ccc2s1 (configuration not stated)	n	n	n	54
COc1cc(-c2nc3cnccn3c2Nc2ccc(C(C)C)cc2)ccc1O	55	x	n	n
c1coc(-c2nnc3n2N=C(c2ccc4ccccc4c2)CS3)c1	n	x	x	n
COCCNc1nnnc2c1sc1nc(N3CCOCC3)c3c(c12)CC(C)(C)OC3	n	n	n	n
Cc1cccc(Nc2nnc(-c3ccc(N4CCOCC4)c([N+](=O)[O-])c3)c3ccccc23)c1	n	n	n	48
CN1CCCCC(NC(=O)c2ccc(F)cc2)C1=O (configuration not stated)	n	x	x	n
COc1cc(C(=O)Nc2ccc3nc(N4CCOCC4)sc3c2)cc(OC)c1OC	n	n	n	n
COc1nnc(-c2ccc(C(=O)N3C[C@@H]4C[C@H](C3)c3cccc(=O)n3C4)cc2)c2ccccc12	n	n	n	n
Cc1csc(SCC(=O)Nc2cccc3nsnc23)n1	n	46	n	n
Cc1ccc(/C=N/Nc2cccc(C(=O)O)c2)s1	n	n	n	n
Brc1ccc(Cn2c(-c3cncs3)nc3ccccc32)cc1	53	n	n	n
COc1cc(-c2nc3cnccn3c2Nc2ccc3c(c2)OCCO3)ccc1O	n	n	n	n
O=C(Nc1ccccc1F)C(=Cc1sc(N2CCOCC2)nc1-c1ccccc1)C(=O)Nc1ccccc1F	n	n	n	n
Cc1cc(Br)c2nc(-c3ccc(F)cc3)c(Cc3cccc(Cl)c3)n2c1	n	x	x	n
O=[n+]1cc(-c2ccccc2)n([O-])c2c1CCCCC2	n	n	n	n
Cc1ccc(NC(=O)Cc2ccc(F)cc2)c(S(=O)(=O)N2CCOCC2)c1	n	x	x	n
Cc1cccc(C)c1-n1nnnc1C(c1ccnc2ccccc12)N(CCC#N)Cc1ccccc1 (configuration not stated)	n	n	n	n
